One test relates to Staphylococcus aureus. The following applies: Concentration 32 ug.mL-1; ASSAY_TEST Inhibition of Bacterial Growth; detection method Absorption (OD600); MEDIA CAMHB; plate type 384well; NBS; CORNING #3640; time 18 hr.
The next test concerns Escherichia coli. The following applies: Concentration 32 ug.mL-1; ASSAY_TEST Inhibition of Bacterial Growth; detection method Absorption (OD600); MEDIA CAMHB; plate type 384well; NBS; CORNING #3640; time 18 hr.

Results with a measured potency or affinity are listed apart.

Take `COc1ccccc1/C=C/C(=O)c1cc(OC)c(OC)cc1OC`: the Inhibition (as a rule, the change of the read-out against control, counted positive when it falls) in the test with Staphylococcus aureus is 26.72%; in the test with Escherichia coli, -13.16%.

With `O=C(OCc1ccccc1)N1C(=O)C(c2ccccc2NC(=O)C(F)(F)F)=C(O)C1Cc1ccccc1` (configuration not stated), the values for the Inhibition with Staphylococcus aureus and in the test with Escherichia coli were 36.54% and -6.54%, respectively.

With `O=C(Nc1ccc(O)cc1O)Nc1cc(O)ccc1O`, the Inhibition with Staphylococcus aureus was 10.74%; in the test with Escherichia coli, -13.5%.

Regarding `COc1ccc(OC)c(C(=O)CCc2ccc(O)cc2)c1`, the Inhibition was 16.63% in the test with Staphylococcus aureus and -22.53% in the test with Escherichia coli.

As to `CC1C(=O)N(Cc2ccc(OCCN3CCOCC3)cc2)C1(Cc1ccccc1)C(=O)O` (configuration not stated), the results for the Inhibition in the test with Staphylococcus aureus and with Escherichia coli were 11.78% and -10.5%, respectively.

Take `O=C(/C=C/c1c[nH]c2ccc(O)cc12)c1cc(O)ccc1O`: the Inhibition with Staphylococcus aureus is recorded as 20.75%; in the test on Escherichia coli it was -12.64%.

Regarding `COc1ccc(C(=O)/C=C/c2ccc(OC)cc2OC)cc1`, the Inhibition in the test with Staphylococcus aureus is 6.51%; in the test on Escherichia coli it was -22.4%.

Take `O=C(Cc1cc(O)ccc1O)Nc1cc(O)ccc1O`: the Inhibition in the test with Staphylococcus aureus is 22.67%; with Escherichia coli, -14.95%.

For the compound `COc1ccc(OC)c(NC(=O)Nc2ccc(OC)cc2OC)c1`, the Inhibition is listed as 5.98% in the test with Staphylococcus aureus and -17.47% with Escherichia coli.

As to `COc1ccc(OC)c(C(=O)/C=C/c2c[nH]c3ccc(OC)cc23)c1`, the Inhibition is listed as 20.69% in the test with Staphylococcus aureus and -14.33% in the test on Escherichia coli.

As to `COC(=O)C1(Cc2ccc(OCc3c(Cl)cccc3Cl)cc2)C(C)C(=O)N1Cc1ccc(OC)cc1` (configuration not stated), the values for the Inhibition with Staphylococcus aureus and in the test on Escherichia coli were 19.17% and -12.56%, respectively.

With `COC(=O)c1c(C(Cc2ccccc2)NC(=O)OCc2ccccc2)[nH]c2ccccc12` (configuration not stated), the Inhibition in the test on Staphylococcus aureus is recorded as 22.9%; in the test with Escherichia coli, -13.62%.

Regarding `COc1ccc(NC(=O)Cc2cc(OC)ccc2OC)cc1`, the Inhibition in the test on Staphylococcus aureus is given as 31.14%; in the test on Escherichia coli it was -11.77%.

For the compound `Oc1ccc(O)c(-c2cn(-c3ccc(O)c(O)c3)nn2)c1`, the Inhibition in the test with Staphylococcus aureus is given as 34.68%; in the test on Escherichia coli it was -12.66%.

Turning to `COc1ccc(OC)c(C(=O)/C=C/c2ccc(O)cc2)c1`, the Inhibition is recorded as 10.84% in the test with Staphylococcus aureus and -21.08% in the test on Escherichia coli.

With `O=C(/C=C/c1ccccc1O)c1cc(O)c(O)cc1O`, the results for the Inhibition in the test on Staphylococcus aureus and in the test on Escherichia coli were 26.82% and -8.37%, respectively.

On to `COc1ccc(OC)c(C(=O)/C=C/c2ccccc2O)c1`, for which the Inhibition in the test with Staphylococcus aureus is 11.52%; in the test with Escherichia coli, -22.92%.

Regarding `O=C(Cc1cc(O)ccc1O)Nc1ccc(O)cc1O`, the Inhibition is 17.97% with Staphylococcus aureus and -13.2% in the test on Escherichia coli.

Consider `O=C(Cc1cc(O)ccc1O)Nc1ccc(O)cc1`, for which the figures for the Inhibition in the test with Staphylococcus aureus and with Escherichia coli were 29.77% and -10.96%, respectively.

`COc1ccc(CN2C(=O)C(C)C2(Cc2cn(C(=O)OC(C)(C)C)c3ccccc23)C(=O)OC(C)(C)C)cc1` (configuration not stated): the Inhibition is given as 27.02% with Staphylococcus aureus and -6.98% in the test with Escherichia coli.

In the case of `COc1ccc(OC)c(CC(=O)Nc2ccc(OC)cc2OC)c1`, the Inhibition was 26.56% with Staphylococcus aureus and -12.34% in the test on Escherichia coli.

`Oc1ccc(-n2cc(-c3cc(O)ccc3O)nn2)cc1`: the Inhibition was 19.08% with Staphylococcus aureus and -16.85% in the test with Escherichia coli.

Turning to `COc1ccc(OC)c(CC(=O)Nc2cc(OC)ccc2OC)c1`, the Inhibition in the test on Staphylococcus aureus is 27.17%; in the test with Escherichia coli, -12.93%.

`COc1ccc(OC)c(-c2cn(-c3ccc(OC)c(OC)c3)nn2)c1`: the Inhibition in the test on Staphylococcus aureus is reported as -11.96%; in the test with Escherichia coli it was -27.73%.

As to `O=C(CCc1ccc(O)cc1O)c1cc(O)ccc1O`, the Inhibition with Staphylococcus aureus is 23.73%; with Escherichia coli it was -20.02%.

For `COc1ccc(OC)c(C(=O)CCc2ccccc2O)c1`, the Inhibition in the test with Staphylococcus aureus is recorded as 15.3%; in the test on Escherichia coli, -20.89%.

(Values after ChEMBL document CHEMBL4513136, “CO-ADD screening of CSIC (Spain) compounds”.)
